This is an account of results in PubChem BioAssay (NCATS).

A short description of test [1]: qHTS profiling of the MIPE4 collection as inhibitors of Plasmodium falciparum (HB3) proliferation (AID 743347; call rule not given here;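 also: plate controls were DMSO vehicle wells for no effect and artemisinin wells for full effect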). The conditions noted are these: P. falciparum HB3 in erythrocytes, SYBR Green DNA, 72 h; at 28.5 µM (top of the series) unless noted. Put shortly: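 Erythrocytes infected with P. falciparum (0.3% parasitemia, 2.5% hematocrit) incubated with compounds 72 h at 37 C, 5% CO2. Lysis with saponin/Triton buffer containing SYBR Green I, overnight at room temperature in the dark; DNA fluorescence (485/535 nm) normalised to 0.29 uM artemisinin and DMSO.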
For orientation: Quantitative high-throughput screening tests each substance at several concentrations.

Test [2] is described as follows: High-throughput drug toxicity screening in the BPDCN cell line Gen2.2 (AID 1224824; call rule not given here;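 also: cells exposed to compounds for 48 h before reading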). The conditions noted are these: Gen2.2 BPDCN cells; at 45.8 µM (top of the series) unless noted. An outline of the steps: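 Gen2.2, 500 cells/well, phenol red-free RPMI/10% FBS/Pen-Strep; 48 h cpd, 37 °C/5% CO2; CTG lum, 15 min RT. Norm: DMSO = 100%, bortezomib 9.2 uM final = 0%.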

Test [3] in a line: High-throughput drug toxicity screening in the BPDCN cell line Cal-1 (AID 1224825; call rule not given here). The conditions noted are these: Cal-1 BPDCN cell viability, qHTS; at 45.8 µM (top of the series) unless noted. Put shortly: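 Exponentially growing Cal-1 cells, 500 per well in phenol red-free RPMI with 10% FBS, were exposed to compounds for 48 h at 37 °C, 5% CO2. Viability was read by CellTiter-Glo luminescence and normalised to DMSO (100%) and 9.2 uM bortezomib (0%).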

A short description of test [4]: qHTS assay for measurement of the activity of small molecule inhibitors on Zika virus induced Caspase-3 activity in human iPSC derived neural progenitor cells (hNPCs) (AID 1224857). Also: nearly all actives have a fitted effect of over 65% in size. Also: potency is read from the fitted curve at half-maximal effect. An outline of the steps: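 Human iPSC-derived neural progenitor cells pretreated 1 hr with compounds, then infected with Zika virus (2 FFU/cell) for 6 hours at 37 C. Caspase-3/7 measured by Caspase-Glo luminescence; % inhibition calculated from induction scaled to uninfected (0%) and infected (100%) wells.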

Test [5] can be described thus: qHTS assay for measurement of the activity of small molecule inhibitors on Zika virus induced Caspase-3 activity in human astrocytoma cells (AID 1224859).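 Also: plate controls were ZIKV-infected untreated cells for no effect and uninfected cells for full effect.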 An outline of the steps:
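SNB-19 astrocytoma cells, 250/well, pretreated 1 h with compounds, then Zika virus at 2 FFU/cell for 6 h at 37 C; Caspase-Glo 3/7 luminescence after 30 min; percent inhibition normalised to uninfected and infected controls.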

A short description of test [6]: qHTS Screen of the MIPE 4.0 Collection Against Ewings Sarcoma (RDES) (AID 1259252). Also: nearly all actives have a fitted effect of over 35% in size. Also: potency is read from the fitted curve at half-maximal effect. An outline of the steps: (§1)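 Here, cells in 5% FBS RPMI were exposed for two days (48 h) to compound dilutions added four hours after plating. ATP-based CellTiter-Glo luminescence measured viability, normalized to vehicle and no-cell blanks.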
A short description of test [7]: qHTS Screen of the MIPE 4.0 Collection Against Ewings Sarcoma (TC71) (AID 1259253). Also: nearly all actives have a fitted effect of over 40% in size. Also: potency is read from the fitted curve at half-maximal effect. An outline of the steps:
as §1

Test [8] is described as follows: qHTS Screen of the MIPE 4.0 Collection Against Ewings Sarcoma (EW8) (AID 1259255). Also: nearly all actives have a fitted effect of over 35% in size. Also: potency is read from the fitted curve at half-maximal effect.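 As to viability: 100% = DMSO-treated cells and 0% = medium-only wells without cells.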 An outline of the steps: as §1
The nature of test [9]: qHTS assay to identify small molecule inhibitors of chordoma cells - UCH-1 (AID 1259355). Also: % is scaled to controls: 0 for no effect and ±100 for the full control effect; nearly all actives have a fitted effect of over 55% in size. An outline of the steps:
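Luminescent ATP read-out (CellTiter-Glo, 30min at room temperature) measured viability of UCH-1 cells exposed for 48hr to test drugs at 15 concentrations, co-dosed with a five-agent combination of auranofin, camptothecin, doxorubicin, rubitecan and topotecan.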

Test [10] in a line: P-glycoprotein substrates identified in KB-3-1 adenocarcinoma cell line, qHTS therapeutic library screen (AID 1346986). Also: nearly all actives have a fitted effect of over 60% in size. The conditions noted are these: outcome: dose series up to 44.5 µM unless noted. Put shortly:
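Resistance attributable to P-gp was assessed by comparing AC50 in KB-8-5-11 with parental KB-3-1 and by tariquidar reversal. Cells were exposed 72 h and viability read by CellTiter-Glo.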

The nature of test [11]: Natriuretic polypeptide receptor (hNpr1) antagonism - Pilot counterscreen GloSensor control cell line (AID 1347045; calls by dose curve; also: % is scaled to controls: 0 for no effect and ±100 for the full control effect). An outline of the steps: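 HEK293 cGMP GloSensor cells preloaded 2 h with 2% GloSensor reagent, then compound 30 min before baseline luminescence read. Stimulated with 50 uM sodium nitroprusside, 20 min at room temperature, then read again; counterscreen for Npr1 antagonism.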

Test [12] can be described thus: qHTS assay to identify small molecule inhibitors of chordoma cells - UCH-2 (AID 1259356). Also: % is scaled to controls: 0 for no effect and ±100 for the full control effect.
Test [13] is described as follows: qHTS Screen of the MIPE 4.0 Collection Against Ewings Sarcoma (TC32) (AID 1259256). Also: nearly all actives have a fitted effect of over 45% in size. Also: potency is read from the fitted curve at half-maximal effect. Put shortly: as §1
Test [14] in a line: P-glycoprotein substrates identified in KB-8-5-11 adenocarcinoma cell line, qHTS therapeutic library screen (AID 1346987). Also: nearly all actives have a fitted effect of over 65% in size. Also: potency is read from the fitted curve at half-maximal effect. An outline of the steps:
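KB-8-5-11, a colchicine-selected P-gp-overexpressing KB-3-1 subline, was grown without colchicine for the assay. Cells were seeded at 500 cells/well, dosed in concentration-response and incubated 72 h at 37 degree C, 5% CO2. Viability was read by CellTiter-Glo luminescence.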

A short description of test [15]: Identifying Small Molecule Inhibitors of Pancreatic Cancer Stem Cells (SN12C, Adherent) (AID 1259358).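 Also: cell survival measured after 48 h of compound exposure.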 Put shortly: (§2)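 Luminescent ATP readout (CellTiter-Glo) quantifies surviving cells after a 48 h drug incubation. Normalization uses DMSO wells as no inhibition and media-only wells as full inhibition; bortezomib served as positive control.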
Test [16] in a line: Identifying Small Molecule Inhibitors of Pancreatic Cancer Stem Cells (A278, Adherent) (AID 1259361).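 Also: 100% = DMSO-treated cells and 0% = cell-free media-only wells; nearly all actives have a fitted effect of over 35% in size.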 An outline of the steps:
as §2

A short description of test [17]: Identifying Small Molecule Inhibitors of Pancreatic Cancer Stem Cells (Panc1, Adherent) (AID 1259362).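 Also: compound exposure lasted 48 h before the viability read; plate controls were DMSO-treated cells for no effect and cell-free media wells for full effect.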 The conditions noted are these: Potency: viability. Put shortly:
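Spheroids grown 14 days in stem cell media on hydrogel-coated nonadherent plates; 2D lines seeded directly. Compounds added after 4 h attachment, 48 h at 37C, 5% CO2; CellTiter-Glo luminescence normalized to DMSO (no inhibition) and no-cell wells (full inhibition).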

Setting [18] is: outcome: dose series up to 44.5 µM unless noted.

Molecules are shown by their SMILES. Several values for one entry are separate records, joined by “and”; a condition that tells them apart may be missing. Equal values may be shown once. Results filed as inconclusive are left out. The source holds several records for some structures; these can differ, active in one and inactive in another. Activity calls are given as the source filed them. Unless noted, calls follow the shape of the dose curve; as a rule, active = well fitted curve in the direction sought with a large enough effect; inconclusive = small, poorly fitted or top-dose-only effect, or another doubt; inactive = no such curve, though single readings can be large; an effect the other way counts as inactive or inconclusive.

The compound `Nc1c2c(nc3ccccc13)CCCC2` gave a growth, % of control in test [1] of 20.2%. In test [2], the cell viability, % of control (lower = more cytotoxic) turned out to be 131%. In [3], the viability (% of control) was 101%. The Potency entry in test [4], in test [5], in test [9] and in [11] was “inactive” in each case. Also, the Potency was 26.4 µM (active) in test [6], 18.7 µM (active) in test [7] and 18.7 µM (active) in test [8]. Besides, the call in test [10] was inactive.
For `CC(CCc1ccc(O)cc1)NCCc1ccc(O)c(O)c1` (centres undefined), in test [1], the growth, % of control stood at 92.8%. Moreover, the cell viability, % of control (lower = more cytotoxic) in test [2] was determined as 5%. The viability (% of control) in [3] was found to be 9.22%. Besides, the Potency result in test [4], in test [5] and in [11] was “inactive” in each case. Moreover, the Potency in test [7] and in [8] was 23.5 µM (active) each time. The result in test [12] was inactive.
Turning to `CC(COc1ccccc1)N(CCCl)Cc1ccccc1` (centres undefined), in test [2], the cell viability, % of control (lower = more cytotoxic) came out at 82.3%. The viability (% of control) in test [3] came out at 45%. In addition, the Potency result in test [4], in [5], in test [6], in [7], in test [13] and in test [9] was “inactive” each time. In test [11], the Potency entry was “inactive”.
In test [1], `Cn1c(=O)c2c(ncn2C)n(C)c1=O` had a growth, % of control of 103%. Further, the cell viability, % of control (lower = more cytotoxic) in test [2] was determined as 150%. Further, in [3], the viability (% of control) turned out to be 116%. Moreover, the Potency entry in test [4], in test [5], in test [6], in [13] and in [14] (setting [18]) was “inactive” throughout.
Compound `C[C@@H]1CC(=O)NN=C1c1ccc(NN=C(C#N)C#N)cc1` showed a growth, % of control in test [1] of 9.14%. Besides, in [2], the cell viability, % of control (lower = more cytotoxic) came to 7.71%. The viability (% of control) in [3] was determined as 5.81%. Besides, the Potency result in [4], in test [5], in [9] and in test [14] (setting [18]) was “inactive” each time. Moreover, the values for the Potency in test [7] and in test [13] were 29.6 µM (active) and 20.9 µM (active), respectively.
In test [1], `CC[C@@]1(O)C(=O)OCc2c1cc1n(c2=O)Cc2cc3c(CN(C)C)c(O)ccc3nc2-1` came in with a growth, % of control of 21.3%. In addition, in test [2], the cell viability, % of control (lower = more cytotoxic) amounted to 14.6%. In [3], the viability (% of control) came to 3.81%. Further, the Potency result in [4] and in test [5] was “inactive” throughout. The Potency was 0.0332 µM (active) in test [6]; 0.0372 µM (active) in [7]; 0.0332 µM (active) in test [8]; 5.9 µM (active) and 8.2 µM (active) in test [14] (setting [18]).
Regarding `Clc1ccc2nsnc2c1NC1=NCCN1`, the growth, % of control in [1] is 67.7%. The cell viability, % of control (lower = more cytotoxic) in [2] is 64.1%. For the same compound, the viability (% of control) in test [3] came to 57%. The Potency entry in [4] is “inactive and 20.9 µM (active)”. Also, the Potency entry in [5], in test [6], in test [7], in test [8], in test [13] and in test [14] (setting [18]) was “inactive” in each case.
`CN(C)C(=N)N=C(N)N`: the growth, % of control in [1] was determined as 110%. For the same compound, the cell viability, % of control (lower = more cytotoxic) in [2] was 165%. For the same compound, in test [3], the viability (% of control) was 99.5%. Moreover, the Potency entry in test [4], in test [5], in test [6], in test [7], in test [13] and in test [9] was “inactive” in each case. The Potency entry in test [15] and in test [17] was “inactive” throughout. Moreover, the IC50 (viability decrease) result in test [16] is “inactive”. Besides, the outcome in test [10] and in [14] (setting [18]) was “inactive [setting not given]” in each case. In addition, in [14] (KB-8-5-11 (P-gp overexpressing) viability, CellTiter-Glo, 72 h, at 44.5 µM (top of the series)), the result was inactive.
Take `COc1ccccc1N1CCN(CC(O)COc2cccc3ccccc23)CC1` (centres undefined): the growth, % of control in test [1] amounted to 74.7%. Besides, in [2], the cell viability, % of control (lower = more cytotoxic) was determined as 156%. Besides, the viability (% of control) in [3] amounted to 112%. Also, the Potency entry in test [4], in test [5] and in [11] was “inactive” each time. Further, in test [7], the Potency was 16.6 µM (active).
Take `NCCS(=O)(=O)O`: the growth, % of control in [1] is 110%. The cell viability, % of control (lower = more cytotoxic) in test [2] came to 573%. Besides, in [3], the viability (% of control) worked out at 133%. Besides, the Potency result in test [4], in test [5], in [6], in test [7], in [8] and in test [9] was “inactive” each time. The Potency result in test [14] (setting [18]) and in test [11] was “inactive” in each case. Also, the compound was called inactive in [12].
